In PubChem BioAssay (NCATS):
Records with an inconclusive call do not appear. Active and inactive are the calls of the source. The call rests on the fitted dose curve; in most records, active means well fitted curve in the direction sought with a large enough effect; inconclusive means small, poorly fitted or top-dose-only effect, or another doubt; inactive means no such curve, though single readings can be large; an effect the other way counts as inactive or inconclusive.

Key:
[1] = S16 Schwann cell PMP22 intronic element firefly luciferase assay (AID 624032); further: nearly all actives have a fitted effect of over 30% in size
Outline: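 Rat S16 Schwann cells stably carrying a PMP22 intronic element-driven Fluc reporter were seeded overnight, then exposed to compounds for 24 h at 37 °C. Luminescence was normalized to PTC124 (positive control) and DMSO (0% activity).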

7G8 = experiment: qHTS profiling for inhibitors of Plasmodium falciparum proliferation (AID 504749); further: nearly all actives have a fitted effect of over 60% in size; details: P. falciparum in erythrocytes, SYBR Green DNA, 72 h; series mostly up to 28.7 µM
Outline: (§1)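 P. falciparum-infected erythrocytes (0.3% parasitemia, 2.5% hematocrit final) were exposed to compounds for 72 h at 37 C in 5% CO2, then lysed with SYBR Green buffer overnight at room temperature; parasite DNA fluorescence was normalized to artemisinin and DMSO controls.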

ATS95 = experiment: as above; details: P. falciparum in erythrocytes, SYBR Green DNA, 72 h; series mostly up to 28.7 µM
Outline: as §1

CP203 = experiment: as above; details: P. falciparum in erythrocytes, SYBR Green DNA, 72 h; series mostly up to 28.7 µM
Outline: as §1

CP215 = experiment: as above; details: P. falciparum in erythrocytes, SYBR Green DNA, 72 h; series mostly up to 28.7 µM
Outline: as §1

CP247 = experiment: as above; details: P. falciparum in erythrocytes, SYBR Green DNA, 72 h; series mostly up to 28.7 µM
Outline: as §1

CP260 = experiment: as above; details: P. falciparum in erythrocytes, SYBR Green DNA, 72 h; series mostly up to 28.7 µM
Outline: as §1

CP266 = experiment: as above; details: P. falciparum in erythrocytes, SYBR Green DNA, 72 h; series mostly up to 28.7 µM
Outline: as §1

CP268 = experiment: as above; details: P. falciparum in erythrocytes, SYBR Green DNA, 72 h; series mostly up to 28.7 µM
Outline: as §1

CP291 = experiment: as above; details: P. falciparum in erythrocytes, SYBR Green DNA, 72 h; series mostly up to 28.7 µM
Outline: as §1

CP297 = experiment: as above; details: P. falciparum in erythrocytes, SYBR Green DNA, 72 h; series mostly up to 28.7 µM
Outline: as §1

CP325 = experiment: as above; details: P. falciparum in erythrocytes, SYBR Green DNA, 72 h; series mostly up to 28.7 µM
Outline: as §1

CP335 = experiment: as above; details: P. falciparum in erythrocytes, SYBR Green DNA, 72 h; series mostly up to 28.7 µM
Outline: as §1

DIV14 = experiment: as above; details: P. falciparum in erythrocytes, SYBR Green DNA, 72 h; series mostly up to 28.7 µM
Outline: as §1

DIV17 = experiment: as above; details: P. falciparum in erythrocytes, SYBR Green DNA, 72 h; series mostly up to 28.7 µM
Outline: as §1

GB4 = experiment: as above; details: P. falciparum in erythrocytes, SYBR Green DNA, 72 h; series mostly up to 28.7 µM
Outline: as §1

ICS = experiment: as above; details: P. falciparum in erythrocytes, SYBR Green DNA, 72 h; series mostly up to 28.7 µM
Outline: as §1

P93_24 = experiment: as above; details: P. falciparum in erythrocytes, SYBR Green DNA, 72 h; series mostly up to 28.7 µM
Outline: as §1

PC26 = experiment: as above; details: P. falciparum in erythrocytes, SYBR Green DNA, 72 h; series mostly up to 28.7 µM
Outline: as §1

PC49 = experiment: as above; details: P. falciparum in erythrocytes, SYBR Green DNA, 72 h; series mostly up to 28.7 µM
Outline: as §1

Measured: Potency
Potency means the concentration at half of the fitted maximal effect.

CNC1C(O)C(OC2C(N)CC(N)C(OC3OC(CN)=CCC3N)C2O)OCC1(C)O (stereo unspecified)
inactive: all assays above

O=C1[C@@H]2C[C@@H]3C[C@H]1C[C@@](O)(C3)C2
not listed: [1]
inactive: all other assays above

CC1(C)SC2C(NC(=O)C(C(=O)O)c3ccccc3)C(=O)N2C1C(=O)O (stereo unspecified)
inactive: all assays above

COc1cc2c(cc1O)CCN[C@@]21CS[C@H]2c3c(OC(C)=O)c(C)c4c(c3C(COC1=O)N1C2C2c3c(cc(C)c(OC)c3O)CC([C@@H]1O)N2C)OCO4 (stereo partly specified)
active: 7G8 0.0003 µM | ATS95 0.0009 µM | CP203 0.0004 µM | CP215 0.0005 µM | CP247 0.0011 µM | CP260 0.0009 µM | CP266 0.0015 µM | CP268 0.0005 µM | CP291 0.0004 µM | CP297 0.0005 µM | CP325 0.0005 µM | CP335 0.0004 µM | DIV14 0.0004 µM | GB4 0.0002 µM | ICS 0.0009 µM | P93_24 0.0009 µM | PC26 0.0013 µM | PC49 0.0013 µM
inactive: [1]

O=C(OC[C@@H]1O[C@@](O)(COC(=O)c2cccnc2)[C@H](OC(=O)c2cccnc2)[C@H]1OC(=O)c1cccnc1)c1cccnc1
active: [1] 2.56 µM
inactive: all other assays above

OCC1O[C@H](Oc2ccc(O)cc2)C(O)C(O)C1O (stereo partly specified)
not listed: P93_24
inactive: all other assays above

COC1CC2CCC(C)[C@](O)(O2)C(=O)C(=O)N2CCCCC2C(=O)OC(C(C)CC2CCC(O)C(OC)C2)CC(=O)C(C)/C=C(/C)C(O)C(OC)C(=O)C(C)CC(C)C=CC=C/C=C\1C (stereo partly specified)
active: 7G8 1 µM | ATS95 3.55 µM | CP203 1.69 µM | CP215 1.51 µM | CP247 3.16 µM | CP260 2.51 µM | CP266 6.75 µM | CP268 6.01 µM | CP291 4.78 µM | CP297 4.26 µM | CP325 5.36 µM | DIV14 1.51 µM | DIV17 1.69 µM | GB4 1.69 µM | ICS 0.891 µM | P93_24 1.41 µM | PC26 3.79 µM | PC49 2.24 µM

CC1(C)CC1C(=O)N/C(=C/CCCCSCC(N)C(=O)O)C(=O)O (stereo unspecified)
not listed: CP260
inactive: all other assays above

CC(=O)C1(O)Cc2c(O)c3c(c(O)c2C(OC2CC(N)C(O)C(C)O2)C1)C(=O)c1c(O)cccc1C3=O (stereo unspecified)
active: 7G8 0.708 µM | ATS95 6.31 µM | CP247 5.01 µM | CP260 3.98 µM | CP266 15.1 µM | CP335 5.36 µM | DIV14 5.36 µM | DIV17 5.36 µM | GB4 6.75 µM | ICS 3.55 µM | P93_24 6.31 µM | PC26 5.36 µM | PC49 6.31 µM

C[C@@H]1CCN(C(=O)[C@H](CCCNC(=N)N)NS(=O)(=O)c2cccc3c2NC[C@H](C)C3)[C@@H](C(=O)O)C1
not listed: CP203
inactive: all other assays above

NC(CSSCC(N)C(=O)O)C(=O)O (stereo unspecified)
inactive: all assays above
